Screen size: about 94,000 compounds; about 6,200 (6.6%) were called active. Roughly 31% stayed inconclusive and do not appear here. What follows is part of a selection rich in actives, with near analogues and random picks from the rest. Unmarked numbers belong to inactive results. Calls come from the whole dose curve; as a rule, active = well fitted inhibition curve with a large enough effect; inconclusive = small, poorly fitted or top-dose-only effect; inactive = flat fitted curve, though single readings scatter.
Test: Cytotoxic Profiling in HEK 293 Cell Line of Diverse Libraries Using Quantitative High-Throughput Screening; note: nearly all actives have a fitted effect of over 60% in size
Settings: HEK 293 viability, ATP luminescence (CellTiter-Glo), 48-72 h; series mostly up to 115 µM; activity change, negative = cytotoxicity: at the top concentration
Outline: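 Viability of HEK 293 cells, plated at 250 cells/well, was judged by cellular ATP after compound treatment for 48 or 72 hr. Luminescence was imaged 10 min after CellTiter-Glo addition at room temperature.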
For `COc1ccc(-c2ccnc(N[C@H]3CO[C@H]4[C@@H]3OC[C@H]4OC(=O)Nc3cccc4ccccc34)n2)cc1`, the Potency was 39.8 µM (active).
In the case of `CCCOCCCNC(=O)c1c(C)noc1-c1ccccc1Cl`, the “activity change, negative = cytotoxicity” value is reported as -16.3%.
With `COc1ccc(-c2[nH]ncc2CN2CCCC(C(=O)NCc3ccccc3)CCNC(=O)CC2)cc1` (stereo unspecified) the “activity change, negative = cytotoxicity” value was -3.9%.
For `COc1ccc(-c2[nH]nc3ncc(-c4cn[nH]c4)nc23)cc1F`, the “activity change, negative = cytotoxicity” value was -65.2% [at 172 µM].
For `COc1ccccc1N1CCCc2ncc(C(=O)N3CCCC[C@@H]3c3ccccc3)cc21`, the Potency was 89.1 µM (active).
For `COc1ccccc1CN1CC[C@H](CNC(C)=O)[C@H](N(C)C)C1`, the “activity change, negative = cytotoxicity” value was -6.07%.
For `O=C1CC(c2ccccc2)N(C(=O)CNC(=O)c2cnccn2)CCCCCCN1` (stereo unspecified), the “activity change, negative = cytotoxicity” value was -3.36%.
In the case of `O=C1Cc2c(-c3ccc(F)cc3F)n[nH]c2CN1Cc1ccccc1F`, the “activity change, negative = cytotoxicity” value is reported as -17.9% [at 172 µM].
In the case of `COCCn1c(C)cc(C(=O)N2CCCC(c3[nH]ccc3C(N)=O)C2)c1C` (stereo unspecified), the “activity change, negative = cytotoxicity” value is reported as -7.44%.
With `O=C(c1ccc(Cl)cc1)N1CCN(CCn2nc3n(c2=O)CCCC3)CC1` the “activity change, negative = cytotoxicity” value was -9.57%.
With `CCCN1C(=O)[C@H]2CC[C@@H]1CN(C(=O)c1nc(-c3ccccc3)[nH]c1C)C2` the “activity change, negative = cytotoxicity” value was 1.99%.
For `Cc1nn(CCC#N)c(C)c1[C@@H]1C=C[C@@H](NS(=O)(=O)c2ccccc2)C1`, the “activity change, negative = cytotoxicity” value was -9.74% [at 172 µM].
With `COc1cc(OC)c(NC(=O)N2CCCC2c2nncn2C2CCCC2)cc1Cl` (stereo unspecified) the “activity change, negative = cytotoxicity” value was -4.17%.
For `O=C(c1ccc(Cl)cc1)N1CCCC(n2cc(-c3nc(-c4ccccc4)no3)nn2)C1` (stereo unspecified), the Potency was 35.5 µM (active).
For `CCOC(=O)c1cccc(NC(=O)c2ccc3c(c2)N(C)C2CCCCN2C3=O)c1` (stereo unspecified), the Potency was 35.5 µM (active).
In the case of `O=C(NCCN[S+](=O)([O-])c1cccs1)c1ccc(-c2cccc(C(F)(F)F)c2)cc1`, the Potency is reported as 44.7 µM (active).
For `CN1C(=O)[C@H]2CN(Cc3ccccc3Cl)C[C@H]2C1=O`, the “activity change, negative = cytotoxicity” value was -5.39%.
In the case of `COCCOCC(=O)N1CCCC(c2nc(-c3cccnc3)no2)CCNC(=O)CC1` (stereo unspecified), the “activity change, negative = cytotoxicity” value is reported as -1.25%.
With `CN(CCc1ccccn1)[C@@H]1[C@H](O)[C@H](CO)O[C@@H]1CNC1CCOCC1` the “activity change, negative = cytotoxicity” value was -6.2%.
For `c1c[nH]c(CNC[C@H]2Cn3ccnc3CO2)n1`, the “activity change, negative = cytotoxicity” value was -7.47% [at 230 µM].
In the case of `Cc1ccc(C(=O)N2CCC(c3nn(-c4ccccc4)c(=O)[nH]3)CC2)cc1`, the “activity change, negative = cytotoxicity” value is reported as -28.8%.
With `NCc1ccc(-c2cncnc2)cc1` the “outcome” value was “inactive”.
With `COc1ccc(CN2CCC3(CC2)CC(=O)c2ccc(Cl)cc2O3)cc1` the Potency was 39.8 µM (active).
For `COc1ccc(-c2nc(C(C)C)nc3c2CCN(C(=O)Cc2ccccn2)CC3)cc1`, the “activity change, negative = cytotoxicity” value was -14.6%.
For `C=CCCCC(=O)Nc1ccc(NC(=O)C(C)(C)C)c(OC)c1`, the “outcome” value was “inactive”.
In the case of `COCC(=O)NC[C@@H]1C=C(C)[C@H](CC(=O)Nc2ccccn2)C[C@H]1C(C)C`, the “activity change, negative = cytotoxicity” value is reported as -20.1% [at 172 µM].
In the case of `CSc1ccc(-c2cccc(CN3CCC(N[S+](=O)([O-])c4cccs4)CC3)c2)cc1`, the Potency is reported as 22.4 µM (active).
For `COc1cccc(C(=O)N2CCN(c3nccc(Nc4ccccc4OC)n3)CC2)c1`, the “activity change, negative = cytotoxicity” value was -63.1%.
In the case of `CCNC(=O)O[C@@H]1CO[C@H]2[C@@H]1OC[C@@H]2NC(=O)c1cccc(C(=O)OC)c1`, the “outcome” value is reported as “inactive”.
With `CC(C)CCN1CCc2c(n(Cc3cccnc3)n(-c3ccccc3)c2=O)C1` the “activity change, negative = cytotoxicity” value was 4.31% [at 172 µM].
For `CCC(=O)N1CCC(CC(=O)N2CCOCC2)C1` (stereo unspecified), the “activity change, negative = cytotoxicity” value was 7.81%.
With `CNC(=O)c1cc(C2CC2)nc2onc(C3CCCN3C(=O)c3ccccc3)c12` (stereo unspecified) the “activity change, negative = cytotoxicity” value was 2.63%.
In the case of `COc1c(F)cccc1CN1CCOc2cc([S+](=O)([O-])N(C)C)ccc2C1`, the Potency is reported as 79.4 µM (active).
For `CN(Cc1ccccc1)Cc1cc(CC2(NCc3ccc(CO)o3)COC2)no1`, the “activity change, negative = cytotoxicity” value was -11.7% [at 172 µM].
In the case of `Cc1cccc(C(=O)N2CCC(CC(=O)NCc3ccccc3)C2)c1` (stereo unspecified), the “activity change, negative = cytotoxicity” value is reported as -0.159%.
For `O=C(CN1C(=O)NC2(CCOCC2)C1=O)Nc1cccc(Br)c1`, the “activity change, negative = cytotoxicity” value was -9.49%.
In the case of `Fc1ccc(Nc2nc(-c3ccccc3F)no2)cc1`, the Potency is reported as 39.8 µM (active).
For `Cc1ncc(C(=O)N2CCCC(c3cc(N4CCOCC4)nc(C)n3)C2)cn1` (stereo unspecified), the “activity change, negative = cytotoxicity” value was -4.68%.
With `O=C1NCc2ccccc2CC12CCCN(Cc1ccc(F)cc1O)C2` (stereo unspecified) the “activity change, negative = cytotoxicity” value was -29.2%.
With `CC1(c2ccccc2)N(Cc2ccccc2F)C(=O)OC12CCN(Cc1c[nH]c3ccccc13)CC2` (stereo unspecified) the Potency was 20 µM (active).
For `Cc1nc(C)c(C(=O)N2CCC3(CC2)CC(N2CCCC2)CCO3)s1` (stereo unspecified), the “outcome” value was “inactive”.
In the case of `COc1ccc(F)cc1-c1ccc(CN2CCC(N[S+](=O)([O-])c3ccccc3)C2)cc1` (stereo unspecified), the Potency is reported as 44.7 µM (active).
In the case of `CN(CCc1ccccn1)[C@@H]1[C@H](O)[C@H](CO)O[C@@H]1CNS(=O)(=O)c1cccs1`, the “activity change, negative = cytotoxicity” value is reported as 3.52%.
For `CC(=O)N1CCC(C(=O)NCC2CCN(c3cc(-c4ccc(C)cc4)[nH]n3)CC2)CC1`, the “activity change, negative = cytotoxicity” value was -16.8%.
In the case of `COc1ccc(CN2CCC[C@H]2c2nc(-c3ccc(N(C)C)nc3)no2)c(O)c1`, the “activity change, negative = cytotoxicity” value is reported as -5.35% [at 172 µM].
In the case of `CC(C)NC(=O)C1CCc2nnc(CNC(=O)c3ccc(Cl)cc3Cl)n21` (stereo unspecified), the “activity change, negative = cytotoxicity” value is reported as -16.9%.
For `COc1ccc(NC(=O)Cn2c(C)ccc(NS(=O)(=O)c3ccccc3)c2=O)cc1`, the “activity change, negative = cytotoxicity” value was -11.2%.
With `Cc1nn(-c2ccccc2)c2c1C(C(C)C)N(C1CN(C(=O)c3ccccc3Cl)C1)C2=O` (stereo unspecified) the “activity change, negative = cytotoxicity” value was -14.1%.
With `COc1ccc2[nH]c(C(=O)N[C@@H]3CN(S(C)(=O)=O)C[C@H]3CN(C)C)cc2c1` the “activity change, negative = cytotoxicity” value was 3.78%.
For `Cc1noc(C)c1[S+](=O)([O-])N(C)Cc1cccn1C`, the “activity change, negative = cytotoxicity” value was 2.89% [at 172 µM].
With `CCC(c1ccccn1)N(C)C(=O)c1cc(COc2ccccc2)[nH]n1` (stereo unspecified) the “activity change, negative = cytotoxicity” value was -18.1%.
% is set by controls: 0 for no effect and ±100 for the full control effect; potency is the fitted concentration of half-maximal effect.
